# In PubChem BioAssay AID1445 (SRMLSC, 2008):
# About 910 (0.41%) of roughly 220,000 compounds were called active.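 Rule for the calls: active = primary inhibition above the hit cutoff, then over 50% inhibition at one or more dose response concentrations (cut at about 23% in these data, passing the limit was not always enough); inconclusive = conflicting primary data, or primary hits not chosen for dose response; inactive = low primary inhibition, or under 50% at every dose.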 Only a selection was taken, and actives are over-represented in it overall. Results with a measured potency or affinity are listed apart. Where a SMILES comes first, the peptide text is derived from it.
# Target: Aminopeptidase N (Plasmodium falciparum (isolate 3D7)) (UniProt O96935)
# Assay: malaria alanyl aminopeptidase activity blockers – biochemical, fluorogenic H-Leu-NHMec substrate, 1536-well (AID 1445);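 note: plate controls were DMSO full reaction for no effect and no enzyme background for full effect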
# Conditions: recombinant M1AAP, H-Leu-NHMec fluorogenic kinetic assay; at 30 µM, stronger effect = higher value unless noted
# Chain of Aminopeptidase N (Plasmodium falciparum (isolate 3D7)) (O96935 whole entry, looked up): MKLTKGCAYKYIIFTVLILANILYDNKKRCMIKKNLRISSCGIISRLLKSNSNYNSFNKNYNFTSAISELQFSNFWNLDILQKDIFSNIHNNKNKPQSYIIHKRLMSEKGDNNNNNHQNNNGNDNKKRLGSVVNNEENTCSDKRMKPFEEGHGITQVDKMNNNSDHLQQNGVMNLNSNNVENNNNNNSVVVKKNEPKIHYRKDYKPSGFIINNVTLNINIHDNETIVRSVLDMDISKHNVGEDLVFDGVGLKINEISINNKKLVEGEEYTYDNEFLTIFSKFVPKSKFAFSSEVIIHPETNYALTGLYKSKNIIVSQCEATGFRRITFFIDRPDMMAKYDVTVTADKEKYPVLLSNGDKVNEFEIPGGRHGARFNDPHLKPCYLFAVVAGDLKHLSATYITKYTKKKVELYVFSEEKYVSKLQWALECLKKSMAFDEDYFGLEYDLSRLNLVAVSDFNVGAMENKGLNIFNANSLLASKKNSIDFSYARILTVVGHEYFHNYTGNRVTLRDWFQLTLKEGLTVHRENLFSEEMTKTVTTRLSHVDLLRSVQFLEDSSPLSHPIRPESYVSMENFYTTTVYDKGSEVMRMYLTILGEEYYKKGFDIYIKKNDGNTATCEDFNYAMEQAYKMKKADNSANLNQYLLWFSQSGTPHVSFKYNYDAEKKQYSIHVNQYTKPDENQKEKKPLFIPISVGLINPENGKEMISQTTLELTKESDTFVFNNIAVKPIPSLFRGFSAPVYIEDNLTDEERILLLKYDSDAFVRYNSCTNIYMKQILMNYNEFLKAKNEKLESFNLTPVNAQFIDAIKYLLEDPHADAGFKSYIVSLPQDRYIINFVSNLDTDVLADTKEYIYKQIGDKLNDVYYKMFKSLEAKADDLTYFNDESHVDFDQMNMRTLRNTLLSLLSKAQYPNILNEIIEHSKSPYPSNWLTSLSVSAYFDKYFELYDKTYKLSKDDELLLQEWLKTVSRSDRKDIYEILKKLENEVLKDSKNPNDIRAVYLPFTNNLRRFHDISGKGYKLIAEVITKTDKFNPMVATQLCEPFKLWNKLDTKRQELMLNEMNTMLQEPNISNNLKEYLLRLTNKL
row,SMILES,inhibition
1,O=C1NCC(COCc2ccco2)O1 (configuration not stated),-4.49% (inactive)
2,CCOC(=O)c1cc2sccc2n1CC(=O)OC,5.03% (inactive)
3,C=CCn1c(CNC(=O)c2ccccc2F)nnc1SCc1nc2ccccc2c(=O)[nH]1,7.18% (inactive)
4,O=c1c(=Nc2ccccc2O)c(=O)c2ccccc12,-8.18% (inactive)
5,COc1ccc(NC(=O)C2C3C=CC(C3)C2C(=O)NCc2ccco2)cc1 (configuration not stated),4.82% (inactive)
6,Cc1ccc(Cn2c(O)c(N=O)c3ccccc32)cc1,4.37% (inactive)
7,CCCCn1c(SCC(=O)Nc2cc(C)on2)nc2ccsc2c1=O,0.46% (inactive)
8,O=C(CCC(=O)N(CC(=O)NC1CCCC1)Cc1ccc2c(c1)OCO2)Nc1nccs1,12.3% (inactive)
9,CCNC(=S)N1CCC(NC(=O)c2ccco2)CC1,-4.14% (inactive)
10,Cc1ccccc1NC(=O)c1ccccc1O,12.9% (inactive)
11,Cc1cccc(-c2cc3nc4c(c(NCc5ccco5)n3n2)CCCC4)c1,-3.49% (inactive)
12,CCOC(=O)N1CCN(C(=O)c2ccc3c(c2)ncn3C2CCCC2)CC1,2.32% (inactive)
13,Cc1ccc(S(=O)(=O)NN2C(=O)/C(=C/c3ccccn3)SC2=S)cc1,17.4% (inactive)
14,CCCCN1CNC(=S)N(CCc2ccccc2)C1,2.11% (inactive)
15,Cc1c(Cl)cccc1NC(=S)NCCc1ccccn1,20.7% (inactive)
16,O=C(OCc1cc([N+](=O)[O-])cc2c1OCOC2)c1ccc2ccccc2n1,-2.61% (inactive)
17,CC(/C=C1\SC(=S)N(NC(=O)c2ccc(C)cc2)C1=O)=C\c1ccccc1,5.4% (inactive)
18,CC(=O)Nc1ccccc1-c1nc2ccc(C(=O)N3CCN(c4cccc(C)c4)C(C)C3)cc2[nH]c1=O (configuration not stated),6.05% (inactive)
19,CCC(=O)N1N=C(c2c(-c3ccccc3)c3cc(Cl)ccc3[nH]c2=O)CC1c1ccco1 (configuration not stated),22.1% (inactive)

row,SMILES,inhibition
1,O=C(CCC1CCCC1)N1CCN(C(=O)COc2ccccc2)CC1,21.1% (inactive)
2,Cc1ccc(NC(=O)N2CCN(S(=O)(=O)c3ccccc3)CC2)cc1,-1.89% (inactive)
3,CCCn1nc2cc(C(=O)NC3CCc4ccccc43)ccc2c1OCC (configuration not stated),4.98% (inactive)
4,CSc1ccccc1NC(=O)CN(C)CC(=O)NCc1ccccc1,-1.28% (inactive)
5,CCCOC(=O)c1c(-c2ccc(C)cc2C)csc1NC(=O)C1C2CCC(O2)C1C(=O)O (configuration not stated),-4.77% (inactive)
6,COc1ccc(CCN=C(N)NS(=O)(=O)c2ccccc2)cc1OC,0.37% (inactive)
7,Cn1c(CSc2nc3ccccc3n2C)nc2ccccc21,-4.15% (inactive)
8,CSc1cc(-c2ccccc2)n(C)c(=O)c1C#N,3.47% (inactive)
9,COc1ccc(NC(=S)NNc2ccc([N+](=O)[O-])cc2S(=O)(=O)Nc2ccc(C)cc2C)cc1,5.53% (inactive)
10,CC(=O)Nc1ccc(S(=O)(=O)N2CCC(NC(=O)C(Cc3cccn3C)NC(C)=O)CC2)cc1 (configuration not stated),-2.05% (inactive)
11,Cc1nc2ccccc2c2oc(C(=O)NC3CC3)cc12,1.86% (inactive)
12,COc1ccc(NC(=O)CSc2ncn[nH]2)c([N+](=O)[O-])c1,-0.25% (inactive)
13,COc1ccc(/C(N)=N/OC(=O)c2ccc3c(c2)OCO3)cc1OC,1.74% (inactive)
14,O=C(CSc1nnc(-c2ccccc2)n1Cc1ccccc1)NNC(=O)c1ccccc1O,16.1% (inactive)
15,Cc1ccc(S(=O)(=O)NC2=NCCC2)cc1,-0.29% (inactive)
16,CC(C)(C)c1ccc(SCCc2ccccn2)cc1,0.53% (inactive)
17,Cc1ccc(-c2nnc(SCC(=O)Nc3ccc4c(c3)oc3ccccc34)n2C)c(Cl)c1,3.17% (inactive)
18,CCN1CCN(C(c2cc3cc4c(cc3[nH]c2=O)OCO4)c2nnnn2C(C)(C)CC)CC1 (configuration not stated),12.6% (inactive)
19,CCC(C)N1C(=O)/C(=C/c2c(NCCCOC(C)C)nc3c(C)cccn3c2=O)SC1=S (configuration not stated),10.2% (inactive)

row,SMILES,inhibition
1,COc1cccc(OC)c1OCCNCCO,9.5% (inactive)
2,CCn1c(SCC(=O)N2CCCC2)nnc1-c1ccc(S(=O)(=O)N2CCCCCC2)cc1,17.8% (inactive)
3,Cc1nc(NCc2ccco2)c2oc3ccccc3c2n1,25.6% (active)
4,COCCCNc1ccc([N+](=O)[O-])cc1C(=O)Nc1cccc(C)n1,2.01% (inactive)
5,CC1=CSC2=NC(=O)/C(=C/c3cccc(OC(=O)c4ccco4)c3)C(=N)N12,8.4% (inactive)
6,O=c1ccc2ccc(Oc3ccc([N+](=O)[O-])cc3[N+](=O)[O-])cc2o1,11.5% (inactive)
7,CC(C)[C@H](NC(=O)[C@H](CC(=O)O)NC(=O)[C@H](CCCCN)NC(=O)[C@@H](N)CCCN=C(N)N)C(=O)N[C@@H](Cc1ccc(O)cc1)C(=O)O (H-RKDVY-OH),-1.63% (inactive)
8,COc1cc(C(=S)N2CCOCC2)ccc1OC(=O)c1cc([N+](=O)[O-])cc([N+](=O)[O-])c1,4.71% (inactive)
9,CCc1cc2c(=O)c(-c3nc4ccccc4n3C)c(COCC(=O)O)oc2cc1O,6.97% (inactive)
10,O=C(CN1CCC(NC(=O)c2ccccc2F)CC1)NCc1ccc(F)cc1,27.4% (active)
11,COc1ccc(N2CCN(c3ccc(N4C(=O)CC(C)C4=O)cc3[N+](=O)[O-])CC2)cc1 (configuration not stated),-8.33% (inactive)
12,CCCOc1ccc(C(=O)Nc2ccc(S(=O)(=O)Nc3onc(C)c3C)cc2)cc1,-1.24% (inactive)
13,COc1cccc(-n2c(SCC(=O)NC3CCCCC3)nc3n[nH]c(C)c3c2=N)c1,57.3% (active)
14,Cc1c(C(=O)OC2CCCC2)[nH]c2c1C(=O)CC(c1ccco1)C2 (configuration not stated),25.6% (active)
15,Cc1cc(C(C)(C)C)ccc1OCCN1CCCC1,8.65% (inactive)
16,Cc1ccc(Oc2ccc(OCC(=O)NC(C)C(=O)O)cc2)cc1 (configuration not stated),12.1% (inactive)
17,Cc1cc(C)n(-c2ccc(F)cc2)c(=O)c1C#N,3.92% (inactive)
18,O=[n+]1c2c(n([O-])c3cc(Br)ccc31)CCC2,16.4% (inactive)
19,COc1ccc(N(CC(=O)Nc2ccccc2C(=O)O)S(=O)(=O)c2ccc(C)c([N+](=O)[O-])c2)cc1,6.07% (inactive)
